Screens: PubChem, National Center for Advancing Translational Sciences (NCATS)
The list is not random: actives were taken first. Their share in the collection is about 5.3%.
Tau FP inhib: tau fibrillization inhibition (FP); Potency, µM (titrated, usually from 57.7 µM), for inactives: at the highest dose activity, negative = inhibition, most hits filed as inhibitors; K18 P301L tau heparin fibrillization, Alexa594 FP, 6 h; AID 1468; P10636; actives 0.39% (n = 280,000); further: potency means the concentration at half of the fitted maximal effect; nearly all actives have a fitted effect of over 55% in size
Target sequence (P10636 561-689 P618L limits assumed): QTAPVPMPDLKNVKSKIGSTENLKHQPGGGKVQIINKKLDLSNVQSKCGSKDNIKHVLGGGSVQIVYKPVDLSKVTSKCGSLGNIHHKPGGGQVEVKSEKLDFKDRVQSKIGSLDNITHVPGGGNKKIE
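Recombinant K18 P301L […], labeled with Alexa 594 at 0.24 uM over 15 uM unlabeled; heparin inducer 20 uM final; 37 C, 6 hr; FP endpoint.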
Sfp inh: inhibitors of Bacillus subtilis Sfp phosphopantetheinyl transferase; Potency, µM, without a hit: largest response in the series, negative = inhibition, most hits filed as inhibitors; AID 1490; Q9F4F7; Biochemical Sfp PPTase activity, qHTS; actives 3.5% (n = 310,000);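 further: the enzyme is Sfp with the accession as filed and its product quenches rhodamine fluorescence; potency means the concentration at half of the fitted maximal effect; 0% = enzyme reaction without inhibitor and -100% = no enzyme wells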
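Reaction rates are the 30-min fluorescence difference (ex 525, em 598 nm) in wells containing 15 nM Sfp, 5 uM rhodamine-CoA and 12.5 uM BHQ-2-YbbR at pH 7.6 with 10 mM MgCl2.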
Coupling enz: coupling enzyme interference in Giardia aldolase counter-screen | coupling enzyme system counterscreen, AmpLite Red fluorescence | activity change, negative = inhibition, % at 58.2 µM, hits read low | actives 0.67% (n = 290,000); in the data active means activity change below about -30%
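Activity here indicates interference with the coupling reaction, not aldolase inhibition. Compounds at 57.5 uM final met coupling enzymes for 10 min at RT; substrate and AmpLite Red detection followed, with a 525/598 nm fluorescence read after 20 min.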
Tau ThT inhib: tau fibrillization inhibition (ThT binding); P10636; recombinant tau K18 P301L, heparin-induced fibrillization, ThT fluorescence; Potency, µM (titrated, usually from 57.4 µM), for inactives: top-dose activity, negative = inhibition, most hits filed as inhibitors; actives 2.1% (n = 270,000); AID 1460; further: potency means the concentration at half of the fitted maximal effect; nearly all actives have a fitted effect of over 55% in size
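Heparin-induced (20 uM) aggregation of recombinant human K18 P301L tau, 15 uM unlabeled with 0.24 uM labeled, pH 7 acetate buffer, 6 hr at 37 C with compound. Fibrils quantified by 30 uM ThT fluorescence after 1 hr ambient incubation.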
Tau fluor cs: counter-screen for tau fibril formation inhibitors. tau K18 P301L Alexa594 fluorescence, heparin fibrillization. actives 0.93% (n = 280,000). Potency, µM (titrated, usually from 57.7 µM), without a hit: at the top dose activity change, negative = decrease; further: potency means the concentration at half of the fitted maximal effect; nearly all actives have a fitted effect of over 55% in size
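Human tau K18 P301L (15 uM unlabeled, 0.24 uM Alexa 594-labeled) in 100 mM sodium acetate pH 7 with 20 uM heparin, 6 hr at 37 C. ThT 30 uM added, 1 hr ambient; Alexa 594 FP and total fluorescence read at 555/632 nm.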
JMJD2E inh: blocks human JMJD2E demethylase activity; B2RXH2; JMJD2E catalytic domain, FDH-coupled NADH fluorescence (FDH is formaldehyde dehydrogenase); actives 1.6% (n = 230,000); Potency, µM (titrated, usually from 57.1 µM), inactives show top-dose activity change, negative = inhibition, usual class: inhibitors; active means well fitted inhibition curve with a large enough effect, not every such curve was filed as active; inconclusive means small, poorly fitted or top-dose-only effect, or another doubt; inactive means no such curve, though single readings can be large or run the other way;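 further: potency means the concentration at half of the fitted maximal effect; 0% = wells with enzyme and -100% = buffer wells without enzyme; nearly all actives have a fitted effect of over 50% in size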
Target sequence (B2RXH2 1-337 limits assumed): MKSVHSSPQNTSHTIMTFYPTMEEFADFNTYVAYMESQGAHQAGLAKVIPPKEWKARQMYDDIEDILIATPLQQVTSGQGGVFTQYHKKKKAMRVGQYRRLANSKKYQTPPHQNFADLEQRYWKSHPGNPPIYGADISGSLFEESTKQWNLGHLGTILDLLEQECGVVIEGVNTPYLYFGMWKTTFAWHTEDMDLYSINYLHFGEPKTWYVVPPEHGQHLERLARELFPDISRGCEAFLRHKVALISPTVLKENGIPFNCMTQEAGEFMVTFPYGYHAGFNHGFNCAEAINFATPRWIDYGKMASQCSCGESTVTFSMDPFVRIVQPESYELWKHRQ
* marks the source's active call; other numbers are inactive results; [ ] = remark or other dose. Unless noted, the call rests on the fitted dose curve; in most records, active means well fitted curve in the direction sought with a large enough effect; inconclusive means small, poorly fitted or top-dose-only effect, or another doubt; inactive means no such curve, though single readings can be large; an effect the other way counts as inactive or inconclusive. Unless noted, on the % scale 0 is the no-effect control and ±100 the full control effect.

CN1CCc2c(sc3c2c(=O)n(-c2ccccc2)c2n[nH]c(=S)n32)C1 was read as Tau FP inhib -5%, Sfp inh 40µM*, Coupling enz 0, Tau ThT inhib -13%, Tau fluor cs -1% and JMJD2E inh -14%.
`COC(=O)C1C(=O)N2CCCSC2=C(C#N)C1c1cccs1` (centres undefined) gave Tau FP inhib -3%, Sfp inh 0%, Coupling enz 1, Tau ThT inhib -10%, Tau fluor cs -1% and JMJD2E inh -6%.
For O=C1/C(=C\c2ccco2)CCC/C1=C\c1ccco1 the results were Tau FP inhib inconclusive, Sfp inh 11µM*, Coupling enz -12, Tau ThT inhib 18µM*, Tau fluor cs -26% and JMJD2E inh -6%.
For COc1ccc(CN(C(=O)c2ccc(-c3ccccc3)[nH]2)C(C(=O)NC(C)(C)C)c2ccncc2)cc1 (centres undefined) the results were Tau FP inhib 1%, Sfp inh 45µM*, Coupling enz -4, Tau ThT inhib inconclusive, Tau fluor cs -20% and JMJD2E inh 3%.
For O=C(c1ccccc1)[C@@H]1[C@@H](C(=O)c2ccc(F)cc2)[C@@]2(C(=O)Nc3ccccc32)[C@H]2c3ccccc3C=CN12 the results were Tau FP inhib -10%, Sfp inh -17%, Coupling enz -31*, Tau ThT inhib inconclusive, Tau fluor cs -20% and JMJD2E inh 0%.
For COc1cnc(-c2ccccn2)nc1NC(C)C the results were Tau FP inhib -19%, Sfp inh 7.1µM*, Coupling enz -36*, Tau ThT inhib inconclusive, Tau fluor cs -14% and JMJD2E inh -117%.
`CCN(CC)CCCn1c(-c2ccccc2)nc2c(NCCOC)nc(C)nc21` gave Tau FP inhib -5%, Sfp inh 27%, Coupling enz 0, Tau ThT inhib -4%, Tau fluor cs -10% and JMJD2E inh inconclusive.
Screening Cc1cc(=O)[nH]c(N/N=C/c2c[nH]c3ccccc23)n1 returned Tau FP inhib 8%, Sfp inh 28µM*, Coupling enz -11, Tau ThT inhib inconclusive, Tau fluor cs inconclusive and JMJD2E inh 6%.
For Cc1c(C)c2cc(Cl)c(OCc3nn[nH]n3)cc2oc1=O the results were Tau FP inhib 0%, Sfp inh 79µM*, Coupling enz 5, Tau ThT inhib -1%, Tau fluor cs 3% and JMJD2E inh -1%.
`N#C/C(=C/c1ccc(C(=O)O)cc1)C(=O)NCc1ccccc1` gave Tau FP inhib 10%, Sfp inh 18µM*, Coupling enz 6, Tau ThT inhib -10%, Tau fluor cs 3% and JMJD2E inh -4%.
Screening CCOC(=O)c1c(N)sc2c(OC)c(Br)ccc12 returned Tau FP inhib 6%, Sfp inh -9%, Coupling enz -3, Tau ThT inhib inconclusive, Tau fluor cs 25µM*[quencher] and JMJD2E inh -5%.
`COc1ccc(-c2[nH]c(-c3ccc(F)cc3)nc2SCC(=O)NCc2ccco2)cc1OC` gave Tau FP inhib inconclusive, Sfp inh -11%, Coupling enz 2, Tau ThT inhib inconclusive, Tau fluor cs inconclusive and JMJD2E inh -22%.
For CCOC(=O)c1sc(NC(=O)c2cc(-c3ccc(C)cc3)nc3ccccc23)c(C#N)c1C the results were Tau FP inhib inconclusive, Sfp inh 20µM*, Coupling enz 5, Tau ThT inhib inconclusive, Tau fluor cs -26% and JMJD2E inh -9%.
`O=C(O)/C(=C/c1ccco1)NC(=O)c1ccccc1` gave Tau FP inhib 2%, Sfp inh -19%, Coupling enz 0, Tau ThT inhib inconclusive, Tau fluor cs -8% and JMJD2E inh -5%.
Screening CCOc1ccc(CCn2c(-c3ccco3)nc3ccccc3c2=O)cc1OCC returned Tau FP inhib -10%, Sfp inh 56µM*, Coupling enz -2, Tau ThT inhib -16%, Tau fluor cs -20% and JMJD2E inh inconclusive.
For CO[C@H]1C[C@@H]2CC[C@@H](C)[C@@](O)(O2)C(=O)C(=O)N2CCCC[C@H]2C(=O)O[C@H]([C@H](C)C[C@@H]2CC[C@@H](OC(=O)C(C)(CO)CO)[C@H](OC)C2)CC(=O)[C@H](C)/C=C(\C)[C@@H](O)[C@@H](OC)C(=O)[C@H](C)C[C@H](C)/C=C/C=C/C=C/1C the results were Sfp inh 0%.
Screening CO[C@@H]1COC(=O)[C@H]2CCCN2C(=O)C/C=C\[C@@H](C)[C@H](OC)COC(=O)[C@H]2CCCN2C(=O)C/C=C\[C@H]1C returned Tau FP inhib 0%[11.6 µM], Sfp inh -14%, Coupling enz 0, Tau ThT inhib inconclusive and Tau fluor cs -23%[11.6 µM].
`O=C(/C=C/NNC(=O)c1ccc(Cl)cc1)c1ccccc1` gave Tau FP inhib -1%, Sfp inh 8%, Coupling enz 1, Tau ThT inhib 22µM*, Tau fluor cs -13% and JMJD2E inh -6%.
COC(=O)c1ccc(C(=O)OC)c(NC(=O)C2CC2)c1 was read as Tau FP inhib 4%, Sfp inh 10%, Coupling enz 3, Tau ThT inhib -7%, Tau fluor cs -2% and JMJD2E inh inconclusive.
COc1ccccc1C(=O)NCCSCc1c(F)cccc1Cl was read as Sfp inh 9% and Coupling enz -2.
Screening Cc1cccc(C)c1NC(=S)N(CCN(C)C)C(C)c1cccnc1 (centres undefined) returned Tau FP inhib 0%, Sfp inh 79µM*, Coupling enz 0, Tau ThT inhib -6%, Tau fluor cs -5% and JMJD2E inh -25%.
O=S(=O)(c1cccc(C(F)(F)F)c1)N1CCC(Oc2ccc(-n3cnnn3)cc2)CC1 was read as Tau FP inhib 0%, Tau ThT inhib 8% and Tau fluor cs -25%.
`OC(CNCC1CCCO1)Cn1c2ccc(Cl)cc2c2cc(Cl)ccc21` (centres undefined) gave Tau FP inhib inconclusive, Sfp inh 50µM*, Coupling enz 0, Tau ThT inhib inconclusive, Tau fluor cs inconclusive and JMJD2E inh -22%.
`CCOC(=O)CSC1=C(C#N)C(c2ccc(OC)cc2)C2=C(CC(C)(C)CC2=O)N1` (centres undefined) gave Tau FP inhib -5%, Sfp inh 35µM*, Coupling enz -5, Tau ThT inhib 9%, Tau fluor cs 2% and JMJD2E inh 6%.
O=C(COC(=O)c1cccs1)NCc1ccco1 was read as Tau FP inhib -12%, Sfp inh -3%, Coupling enz 4, Tau ThT inhib -17%, Tau fluor cs -10% and JMJD2E inh -1%.
Screening Cc1cc(C)nc(NN2C(=O)/C(=C/c3ccccc3)SC2=S)n1 returned Tau FP inhib -3%, Sfp inh 32µM*, Coupling enz 0, Tau ThT inhib inconclusive, Tau fluor cs -14% and JMJD2E inh inconclusive.
COc1ccccc1-c1cc(C(=O)Nc2cccnc2Cl)no1 was read as Sfp inh 19% and Coupling enz 0.
CC(C)OC(=O)C(C(=O)C(F)(F)F)c1cc(NS(=O)(=O)c2ccc3ccccc3c2)c2ccccc2c1O (centres undefined) was read as Tau FP inhib -12%, Sfp inh 56µM*, Coupling enz -20, Tau ThT inhib inconclusive, Tau fluor cs inconclusive and JMJD2E inh inconclusive.
